Bioassay records (PubChem BioAssay)
Only some compounds are listed: those with a hit (about 3.7% of all), similar ones and a draw of the others.
BoNT-A LC inh2 = BoNT/A light chain protease inhibitors, primary screen, biochemical, flow cytometry, MLPCN library. Botulinum neurotoxin type A light chain protease (Clostridium botulinum A str. ATCC 3502). multiplex microsphere protease substrate cleavage. inhibition, % at 10 µM. 360,000 compounds, 0.17% hits. AID 588499, 2011
BoNT-F LC inh = BoNT/F light chain protease inhibitors, primary screen, biochemical, flow cytometry, MLPCN library; inhibition, % at 10 µM; 360,000 compounds, 0.22% hits; AID 588497, 2011; Multiplex microsphere protease cleavage assay; in the data active = inhibition above about 35%, passing the limit was not always enough; inconclusive = no clear call, values can overlap the other calls
MazEF act = activators of E. coli MazEF toxin-antitoxin RNase, primary screen, biochemical, fluorescence, uHTS; Endoribonuclease toxin MazF (Escherichia coli (strain K12)), P0AE70; FAM/BHQ RNA-DNA oligo cleavage fluorescence, 5 h; AID 504720, 2011; activation, % at 20 µM; 350,000 compounds, 0.32% hits; in the data active = activation above about 50%
Autofluor counter = flagged as autofluorescent in microsphere protease counterscreen; compound autofluorescence counterscreen, microsphere flow cytometry; hits give high values; fluorescence intensity (no concentration beside the values); 360,000 compounds, 3.1% hits; in the data active = fluorescence intensity above about 16000; inconclusive = no clear call, values can overlap the other calls
Anthrax LF inh2 = Bacillus anthracis LF protease inhibitors, primary screen, biochemical, multiplex microsphere, MLPCN library; Lethal factor (Bacillus anthracis), P15917; multiplex microsphere protease cleavage assay; inhibition, % at 10 µM; 360,000 compounds, 0.12% hits; AID 588501, 2011
Target sequence (P15917 whole entry, looked up): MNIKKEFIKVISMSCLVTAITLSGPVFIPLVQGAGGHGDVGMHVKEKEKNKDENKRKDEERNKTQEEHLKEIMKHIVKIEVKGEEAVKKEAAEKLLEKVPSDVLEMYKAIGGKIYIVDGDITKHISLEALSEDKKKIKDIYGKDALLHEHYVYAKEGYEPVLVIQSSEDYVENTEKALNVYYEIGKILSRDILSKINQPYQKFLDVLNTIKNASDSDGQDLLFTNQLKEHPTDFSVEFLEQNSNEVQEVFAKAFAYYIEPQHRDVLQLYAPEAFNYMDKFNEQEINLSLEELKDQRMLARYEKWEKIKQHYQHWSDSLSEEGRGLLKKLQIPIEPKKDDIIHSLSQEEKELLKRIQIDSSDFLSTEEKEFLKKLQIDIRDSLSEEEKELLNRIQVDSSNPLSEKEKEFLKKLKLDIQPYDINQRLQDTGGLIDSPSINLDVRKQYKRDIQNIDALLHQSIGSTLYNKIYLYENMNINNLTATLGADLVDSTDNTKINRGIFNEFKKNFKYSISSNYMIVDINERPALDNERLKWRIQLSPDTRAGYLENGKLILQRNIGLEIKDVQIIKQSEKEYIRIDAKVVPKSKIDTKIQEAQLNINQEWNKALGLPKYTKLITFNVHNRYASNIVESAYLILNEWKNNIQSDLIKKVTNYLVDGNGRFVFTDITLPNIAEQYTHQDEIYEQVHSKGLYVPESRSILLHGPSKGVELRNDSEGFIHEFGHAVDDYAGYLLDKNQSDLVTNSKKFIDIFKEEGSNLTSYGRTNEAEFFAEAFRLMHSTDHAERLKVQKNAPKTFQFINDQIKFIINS
Of the large screens only hits and unclear results are named; the others gave an inactive call. Cut-off read from the data, not from the text of the source, unless noted: active = inhibition above about 30%; inconclusive = no clear call, values can overlap the other calls; inactive = below that.

CC(C)NC(=O)c1cc(C2CCCCN2S(=O)(=O)c2ccc(F)cc2F)on1 (stereo unspecified)	none (no result: MazEF act)
COc1ccc(NC(=O)CN2C(=O)C(C)Oc3ccc(C)cc32)cc1 (stereo unspecified)	BoNT-F LC inh inconclusive
CCn1c(SCC(=O)N2CCN(c3ccccc3)CC2)nnc1-c1cc2cc(Cl)ccc2o1	BoNT-A LC inh2 inconclusive, Autofluor counter 22674
COc1ccc(S(=O)(=O)N2CCC(C(=O)c3ccc4c(c3)OCCO4)CC2)cc1	none
O=c1c2cnn(-c3ccccc3)c2nc(-c2ccco2)n1-c1ccccc1	Autofluor counter 22323
Cc1cccc(NC(=O)C(C)SCc2nc3sc4c(c3c(=O)[nH]2)CCCC4)n1 (stereo unspecified)	none
CCOc1ccc(NC(=O)CN(C)C(=O)CC(NC(=O)c2ccccc2)c2ccccc2)cc1OCC (stereo unspecified)	none (no result: BoNT-A LC inh2, BoNT-F LC inh, Autofluor counter, Anthrax LF inh2)
c1ccc2sc(NC3=NCN(C4CCCCCC4)CN3)nc2c1	Autofluor counter 19894
Cc1csc(NC(=O)C2C3C=CC(C3)C2C(=O)O)n1 (stereo unspecified)	BoNT-A LC inh2 inconclusive, Autofluor counter 21611
CCOc1ccc(-c2c(C(=O)N/N=C/c3cccc(Br)c3)nnn2-c2nonc2N)cc1	none (no result: BoNT-A LC inh2, BoNT-F LC inh, Autofluor counter, Anthrax LF inh2)
CN1CCN(C(=O)CN(Cc2ccc(Cl)cc2)S(C)(=O)=O)CC1	none
COc1ccc(C(C)=O)cc1CSc1nnc(-c2ccccc2O)n1-c1ccccc1	Autofluor counter 19750
C/C(=N/NC(=O)NC12CC3CC(CC(C3)C1)C2)c1ccccc1	none
COc1ccc(C(=O)C(Cc2ccccc2)N(C)C)cc1 (stereo unspecified)	Autofluor counter 16157
CSc1ccccc1NC(=O)Nc1cccc(Cl)c1C	none
COc1cc(CNc2ncnc3c2ncn3[C@H]2CN(Cc3ccc(Cl)cc3)C[C@@H](CO)O2)cc(OC)c1OC	none (no result: MazEF act)
Nc1nsnc1C(=O)NCCO	Autofluor counter 17466
CCOC(=O)Cc1csc(NC(=O)COc2ccc(C)cc2)n1	none
CCOC(=O)c1cccc(NC(=O)CSc2nc3ccccc3c(=O)n2CCOC)c1	BoNT-A LC inh2 inconclusive, Autofluor counter 22521
Cc1cc(C)nc(SCCCn2c(=O)[nH]c3ccccc32)n1	Autofluor counter 16659
COC(=O)C1=C(C)N(C)C(C)=C(C(=O)OC)C1c1ccccn1	MazEF act 94
CC(C)(C)C1CCc2onc(C(=O)Nc3cnn(Cc4ccc(F)cc4)c3)c2C1 (stereo unspecified)	Autofluor counter 18196
COc1ccc(-c2noc([C@@H]3O[C@H](CO)[C@H](O)[C@H](O)[C@H]3O)n2)cc1OC	none (no result: MazEF act)
CCN(CC)S(=O)(=O)c1cccc(C(=O)NCCc2ccccc2)c1	Autofluor counter 16952
CC(Cc1ccco1)NC(=O)c1ccc(C(F)(F)F)cc1 (stereo unspecified)	none
O=C(NCCN1CCOCC1)c1noc2c1CCc1ccccc1-2	Autofluor counter 23180
CCOc1ccc(CCNC(=O)c2cccc(S(=O)(=O)N3CCN(C(C)=O)CC3)c2)cc1OCC	none
O=C(Oc1ccc2c(c1)OCO2)c1ccc(Br)c(S(=O)(=O)N2CCOCC2)c1	BoNT-A LC inh2 inconclusive, Autofluor counter 23166
CC(=NNC(=S)N1CCCCC1)c1ccccn1	BoNT-F LC inh 73, Anthrax LF inh2 87
CC(=NNC(=S)Nc1ccccc1)c1ccccn1	none
CCn1c(=O)c2cc(C(=O)N(C)CC(OC)OC)sc2c2ccccc21	Anthrax LF inh2 38.5
CC(C)NC(=O)C1(c2ccccc2)CCOCC1	none
O=C1CCCC2=C1C1(CCCCC1)N=C(Nc1nc3ccccc3s1)N2	Autofluor counter 16571
O=C(Nc1ccccc1Cl)c1cccc(NC(=O)C2C3CC4OC(=O)C2C4C3)c1 (stereo unspecified)	Autofluor counter 23034
COc1cccc(CNC(=O)C2CCN(S(=O)(=O)N3CCCCC3)CC2)c1	Autofluor counter 21716
COc1ccc(N(C(=O)c2cccc([N+](=O)[O-])c2)S(=O)(=O)c2ccc3c(c2)n(C)c(=O)n3C)cc1	BoNT-A LC inh2 inconclusive, Autofluor counter 16542
COc1ccc(C(C#N)=Cc2ccc(OC)c(OC)c2)cc1	none
Cc1cc(C)c(NC(=O)CSc2nnc(Cc3cccn3C)n2-c2ccc(F)cc2)c(C)c1	Autofluor counter 25100
CCCn1c(SCC(=O)Nc2nnc(CC)s2)nnc1-c1ccco1	BoNT-F LC inh inconclusive
O=C(NCC1CCCO1)c1cccc(Br)c1 (stereo unspecified)	BoNT-A LC inh2 inconclusive, Autofluor counter 16290
Cc1cc2cc(CN(CCCN3CCOCC3)C(=O)NC3CCCCC3)c(=O)[nH]c2cc1C	Autofluor counter 23619
COC(=O)C1CSc2[nH]c(=O)sc2C1c1ccccc1 (stereo unspecified)	Autofluor counter 23079
O=c1ccnc(SCc2ccccc2Cl)[nH]1	Autofluor counter 16496
COCCCNC(=S)N/N=C/c1ccc(OC)c(Br)c1	none
FC(F)Sc1nnc(-c2cccs2)n1-c1ccccc1	Autofluor counter 19168
O=C(N/N=C/c1ccc(N2CCOCC2)o1)c1cccc(C(F)(F)F)c1	Autofluor counter 24154
O=C(Cn1nc(-c2ccccc2)ccc1=O)NCCN1CCN(Cc2ccccc2)CC1	none
Cc1cc2cc(C(c3nnnn3C(C)(C)C)N(Cc3ccco3)CC3CCCO3)c(=O)[nH]c2cc1C (stereo unspecified)	none
O=C(c1ccco1)N(CCC(c1ccccc1)c1ccco1)Cc1ccc(F)cc1 (stereo unspecified)	Autofluor counter 16623
Cc1ccc(C)c(S(=O)(=O)NC(C)C(=O)Nc2ccc(-c3nc4ccccc4s3)cc2)c1 (stereo unspecified)	MazEF act 52.5
CNC(=O)C(C)NS(=O)(=O)c1ccc(F)cc1 (stereo unspecified)	Autofluor counter 21451
COc1cccc(CNS(=O)(=O)c2ccc3c(c2)N(C(C)=O)CCO3)c1	none
CSC1=C(C#N)C(c2ccccc2Cl)C2=C(N1)c1ccccc1C2=O (stereo unspecified)	none (no result: BoNT-A LC inh2, BoNT-F LC inh, Autofluor counter, Anthrax LF inh2)
O=C(O)CC/C(=C\c1ccc(Cl)c([N+](=O)[O-])c1)c1nc2ccccc2s1	none
O=C(CCNC(=O)c1ccc(Br)cc1)NCc1ccncc1	none (no result: BoNT-A LC inh2, BoNT-F LC inh, Autofluor counter, Anthrax LF inh2)
Cc1cc(C(=O)COC(=O)c2cnccn2)c(C)n1-c1ccc(Br)cc1	none
COc1cccc(CNC(=O)C2CSC3(C)CCC(=O)N23)c1 (stereo unspecified)	Autofluor counter 17016
COc1ccc(C(C#N)=Cc2ccccc2OC)cc1	none
COc1cccc2cc(NC(=O)C3CCCCC3)c(=O)oc12	BoNT-A LC inh2 inconclusive, Autofluor counter 21365
COc1cccc(S(=O)(=O)NCc2ccc(C(=O)NCc3ccco3)cc2)c1	Autofluor counter 25859
COc1cc(/C=C/C(=O)NCCn2c(C)cc3ccccc32)cc(OC)c1OC	none
COc1ccc(-c2nnnn2C(C)C)cc1S(=O)(=O)Nc1ccccc1	none
Cc1nnsc1NC(=O)OCc1ccc(Cl)cc1Cl	none
